For orientation: inhibition means the relative decrease from the control value, in per cent.

The whole screen tested about 330,000 compounds, of which about 5,800 (1.8%) were called active. Cut-off read from the data, not from the text of the source: active = inhibition mostly above about 38% (no sharp cut-off); inactive = mostly below about 40%. Many of the other results were omitted from the sample, so actives are more common in it than they were.

The target in this experiment is Orexin/Hypocretin receptor type 1 (Homo sapiens) (UniProt O43613). Put plainly: antagonists of human orexin 1 receptor (OX1R) (AID 485270).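 Note: 0% = agonist challenge alone and 100% = reference antagonist.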 To be noted: OX1R-expressing cells, FRET antagonist read-out; at 6.6 µM; hits give high values.
Chain of Orexin/Hypocretin receptor type 1 (Homo sapiens) (O43613 whole entry, looked up): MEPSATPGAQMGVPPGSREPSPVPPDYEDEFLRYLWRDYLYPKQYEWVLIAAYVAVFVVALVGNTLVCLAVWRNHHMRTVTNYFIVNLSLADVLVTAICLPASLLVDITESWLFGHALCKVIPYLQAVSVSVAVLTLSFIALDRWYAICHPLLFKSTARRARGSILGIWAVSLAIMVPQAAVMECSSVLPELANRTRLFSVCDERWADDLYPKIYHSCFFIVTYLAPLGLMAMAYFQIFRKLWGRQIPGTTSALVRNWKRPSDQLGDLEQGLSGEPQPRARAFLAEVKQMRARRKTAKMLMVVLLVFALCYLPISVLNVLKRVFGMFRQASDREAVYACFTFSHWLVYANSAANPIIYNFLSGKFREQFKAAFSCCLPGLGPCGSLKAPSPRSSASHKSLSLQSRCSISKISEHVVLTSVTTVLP
On to `COc1ccccc1CNC(=O)C1CCCN(S(=O)(=O)c2cccc3cccnc23)C1` (configuration not stated), for which the inhibition is 11.7% (inactive). Take `CC(=O)Oc1ccc2c(c1)C(=O)c1ccccc1C2=O`: the inhibition was 30.9% (active). The figure for `CC(=O)Oc1ccc(C(C)=O)c2c1OCCO2` is 88.7% (active); for `Cc1ccsc1C(=O)NCCc1ccco1` it is 7.13% (inactive); for `COC(=O)N/N=C/c1ccc(/C=N/NC(=O)OC)cc1` it is 48.6% (inactive). The same measure for `CC(=O)Oc1cccc(C(=O)Nc2ccccc2NC(=O)c2cccc(OC(C)=O)c2)c1`: 6.54% (inactive); for `O=C1NC[C@@H](c2ccccc2)OC(=O)[C@H](Cc2ccc(F)cc2)CC/C=C/C[C@H]1CC(=O)N(CCO)Cc1ccccc1`: 28.2% (inactive). The figure for `Cc1cc(C(=O)Nc2nnc(C3CC3)s2)c(C)s1` is 7.15% (inactive); for `O=S(=O)(Nc1ncnc2sccc12)c1cccc(F)c1` it is 3.31% (inactive).

Take `Cn1nnc2cc(C(=O)NCCC3=CCCCC3)ccc21`: the inhibition was 20.7% (inactive). The figure for `CCC(=O)N1CCc2cc(S(=O)(=O)CCC(=O)N3CCN(c4ccccc4F)CC3)ccc21` is 5.14% (inactive). Consider `O=C(NCC#CCSc1nnc(-c2cccc3ccccc23)o1)c1cccs1`, for which the inhibition is 8.58% (inactive). The figure for `O=C(Nc1cccc(NC(=O)c2cccc(F)c2)c1)c1ccccc1` is 16.8% (inactive); for `Cc1ccc(S(=O)(=O)N2CCN(C(=O)COC(=O)CNC(=O)c3ccc(C(C)(C)C)cc3)CC2)c(C)c1` it is 1.85% (inactive). Regarding `COc1ccc(-c2noc(CCC(=O)N3CCN(c4cccc(C)c4)CC3)n2)cc1`, the inhibition is 7.06% (inactive). The figure for `COCCNC(=O)Nc1ccc2nc(-c3ccco3)c(-c3ccco3)nc2c1` is 113% (active).

`C[N+](C)(CCCCCC[N+](C)(C)CCCN1C(=O)c2cccc3cccc(c23)C1=O)CCCN1C(=O)c2cccc3cccc(c23)C1=O`: the inhibition is 68.8% (active). `CCc1cccc2c(=O)c(C(=O)NCCCOC)c[nH]c12`: the inhibition was 21.4% (inactive). The figure for `O=C(Nc1ccc2nc3n(c(=O)c2c1)CCCC3)c1ccc(Cl)nc1` is 4.47% (inactive). The same measure for `CCOC(=O)C/C(C)=N\Nc1ccc([N+](=O)[O-])cc1[N+](=O)[O-]`: 55.3% (active). The figure for `Cc1ccc(C)c(N2CCN(S(=O)(=O)c3c(C)[nH]c(C)c3C(=O)N3CCCC3)CC2)c1` is 5.67% (inactive). For the compound `COc1ccc2nc3n(c(=O)c2c1)-c1ccc(Cl)cc1C(=O)NC3Cc1ccccc1` (configuration not stated), the inhibition was 7.22% (inactive). The figure for `CC(C)n1cnc2c(NCc3ccccc3)cc(N[C@@H](CO)Cc3ccccc3)cc21` is 33.2% (inactive).

As to `Cc1cc(C)cc(NC(=O)C2CCCN2S(=O)(=O)c2cccc3cccnc23)c1` (configuration not stated), the inhibition is 89.3% (active). The same measure for `CCOc1ccc(Br)cc1S(=O)(=O)Nc1ccc(S(=O)(=O)Nc2cc(C)on2)cc1`: -0.05% (inactive); for `Cc1cc(C(C)(C)C)oc1C(=O)N(CC(=O)NC1CCCC1)Cc1ccc(Cl)cc1`: 22.5% (inactive); for `C/C(N)=C(/C#N)C(=O)COC(=O)c1cc(-c2ccc(C)cc2)nc2ccccc12`: 86.7% (active). The same measure for `C/C(=N\NC(=O)c1ccc2ccccc2c1)c1cccnc1`: 7.2% (inactive). Turning to `CN(CC(=O)Nc1ccc(C(N)=O)cc1)S(=O)(=O)c1ccc2c(c1)OCCO2`, the inhibition was 6.44% (inactive). The same measure for `CC[C@]12c3[nH]c4ccc(OC)cc4c3CCN1C(=O)C(CC(=O)NCCN1CCOCC1)C[C@@H]2C(=O)N1CCN(C(=O)C2CC2)CC1` (some centres not stated): 17.4% (inactive); for `COc1ccc(CCNC(=O)C(=O)NCC2CCCN2S(=O)(=O)c2cccs2)cc1OC` (configuration not stated): 17.3% (inactive); for `O=[N+]([O-])c1c(NCCO)cc(Sc2nc3ccccc3s2)c2nonc12`: 90.3% (active). The same measure for `CCOC(=O)C1=C(C)NC(=O)N(C(C)=O)C1c1ccc(Cl)cc1` (configuration not stated): 12.3% (inactive).

For `CSc1ccc(/C=N/NC(=O)c2cccc(Cl)c2)cc1`, the inhibition is 44.4% (active). The same measure for `CCCNC(=O)C1CC(=O)N(c2ccc(OCC(=O)Nc3cccc(C)c3C)cc2)C1` (configuration not stated): 7.42% (inactive); for `CCOC(=O)c1cccc(NC(=O)CN(c2ccc(C)cc2)S(=O)(=O)c2c(C)noc2C)c1`: 68.3% (inactive). The same measure for `COc1ccc(/C=C2\SC(=O)N(CCC(=O)NCCCn3ccnc3)C2=O)cc1`: 33.5% (inactive); for `CC1Cc2cc(/C(O)=C3\C(=O)C(=O)N(CCN4CCOCC4)C3c3ccccc3F)ccc2O1` (configuration not stated): 6.48% (inactive).

Take `Cn1cncc1C#Cc1c(-c2ccsc2)sc2ccccc12`: the inhibition was 10.4% (inactive).

As for `C[C@H]1CN([C@@H](C)CO)C(=O)Cc2cc(NC(=O)Cc3ccccc3)ccc2O[C@H]1CN(C)S(=O)(=O)c1cccs1`, the inhibition is 8.68% (inactive).

As to `N#Cc1cc([N+](=O)[O-])ccc1NC(=O)COC(=O)c1cnccn1`, the inhibition is 30.6% (inactive). As for `CC(C)CC1NC(=O)c2cc(Cl)ccc2-n2c1nc1ccccc1c2=O` (configuration not stated), the inhibition was 4.11% (inactive). The same measure for `CC1CCCCC1NC(=O)COc1ccc(C#N)cc1` (configuration not stated): 1.71% (inactive). In the case of `CC1CCCCC1NCC(=O)Nc1ccccc1C(=O)Nc1ccccc1` (configuration not stated), the inhibition was 7.92% (inactive).

In the case of `Fc1ccc(Nc2nnns2)cc1`, the inhibition was 11.1% (inactive). The figure for `CC(=O)C[C@H](O)CC(=O)[C@@H]1OC(=O)[C@@H](C)C/C=C\Cc2ccccc21` is 0.77% (inactive); for `Cc1ccc(S(=O)(=O)N(C)c2ccc(OCC(=O)OCc3ccc(C#N)cc3)cc2)cc1` it is 5.89% (inactive); for `CC1CCN(S(=O)(=O)c2ccc(NC(=O)C3CC(=O)N(c4ccccc4)C3)cc2)CC1` (configuration not stated) it is 25.5% (inactive). The same measure for `N#Cc1ccc(C(=O)Nc2cccc3cccnc23)c(F)c1`: 11% (inactive); for `O=C(NC(=S)Nc1ccc(Br)cc1F)C1CCCCC1`: 4.65% (inactive). The same measure for `O=C(COC(=O)c1ccc(O)cc1O)c1ccc2c(c1)OCCO2`: 9.27% (inactive); for `O=C(N/N=C/c1sc(N2CCCCC2)nc1-c1cccs1)c1cccnc1`: 111% (active); for `Cc1c(C(=O)OC(C)C)sc(NC(=O)c2cccnc2)c1C#N`: 54.5% (inactive). As to `COc1ccc2sc(-c3ccc(N(C)C)cc3)c(C#CCO)c2c1`, the inhibition is 50.3% (active). The figure for `COc1ccc(NS(=O)(=O)c2cc(NC(=O)c3ccc(S(=O)(=O)N(C)C)cc3)ccc2N2CCOCC2)cc1` is 6.2% (inactive); for `O=C1N[C@H](Cc2c[nH]c3ccccc23)COC(=O)[C@H](Cc2ccc(F)cc2)C/C=C\C[C@H]1CC(=O)N(CCO)Cc1ccccc1` it is -2.83% (inactive). The figure for `O=C(c1ccco1)N1CCN(C(=O)C2c3ccccc3Oc3ccccc32)CC1` is -0.85% (inactive); for `O=C(O)C(NS(=O)(=O)c1cccc2nsnc12)c1ccccc1` (configuration not stated) it is 40.5% (inactive); for `O=C(NCCCCCCNC(=O)NCc1ccco1)NCc1ccco1` it is 10.8% (inactive). The figure for `C[n+]1ccccc1C1CCCC/C1=N\Nc1ccc([N+](=O)[O-])cc1[N+](=O)[O-]` (configuration not stated) is 93.3% (active). As to `O=C(CCNC(=O)c1ccccc1)Nc1nc2ccccc2s1`, the inhibition was 7.04% (inactive). The same measure for `CCOc1ccc(/C=N/NC(N)=S)cc1`: 27.9% (inactive); for `Cc1cc(NC(=O)c2cccc(N3C(=O)CCC3=O)c2)no1`: 11.9% (inactive).

Take `CS(=O)(=O)n1nc(-c2ccco2)nc1N`: the inhibition is -7.64% (inactive).

As to `O=S(=O)(NCC1CN(S(=O)(=O)c2ccc3c(c2)OCCO3)C1)c1c(F)cccc1F`, the inhibition is 3.02% (inactive). The same measure for `CC(=O)OCCC(C)C`: 3.23% (inactive); for `N#C/C(=C1\CCCN1)c1nc(-c2ccccc2)cs1`: 84.1% (active); for `CN(c1ccccc1)S(=O)(=O)c1cc(C(=O)N2CCN(c3ncccn3)CC2)ccc1Cl`: 4.83% (inactive).

For the compound `CN1CCN(CC(=O)Nc2cccc([N+](=O)[O-])c2)CC1`, the inhibition is 28% (inactive).

Consider `NS(=O)(=O)c1ccc(CCNC(=O)c2ccc([N+](=O)[O-])cc2[N+](=O)[O-])cc1`, for which the inhibition was 138% (active).

For the compound `CC(=O)c1ccc(NC(=O)C2CCCN2S(=O)(=O)c2cccs2)cc1` (configuration not stated), the inhibition was 12% (inactive). The figure for `CC(=O)c1ccc(OC(=O)N2CCOCC2)cc1` is 0.24% (inactive). The figure for `CC1CCN(c2oc(-c3ccccc3F)nc2C#N)CC1` is 9.88% (inactive); for `Cc1ccc(-n2[nH]c(C)c(/C=N/N3C(=O)c4cccc5cccc(c45)C3=O)c2=O)cc1` it is 67% (active); for `N#CCCN(C(=O)COC(=O)c1ccc2c(c1)OCCO2)c1ccccc1` it is 11% (inactive). The figure for `COc1ccc(CNC(=O)CNC(=O)c2sc3ccccc3c2Cl)cc1OC` is 18.2% (inactive). As for `COc1ccc(CCn2c(=N)c(C(=O)NCC3CCCO3)cc3c(=O)n4cccc(C)c4nc32)cc1OC` (configuration not stated), the inhibition is 10.8% (inactive). The same measure for `COc1ccc(N(C)S(=O)(=O)c2ccc3c(c2)CC(C)N3C(=O)C2CC2)c(OC)c1` (configuration not stated): 13.5% (inactive). The figure for `COc1ccc(-c2sc3ccc(OC)cc3c2C#Cc2ccccn2)cc1` is 8.84% (inactive); for `Cc1noc(C)c1CSCC(=O)Nc1nc2ccc(Oc3ccccc3)cc2s1` it is 76% (active); for `COc1ccc(S(=O)(=O)N2CCN(CC(=O)N3CCOCC3)CC2)cc1OC` it is 7.86% (inactive). In the case of `Cc1cc(C(=O)OCC(=O)N2C(C)CCCC2C)c2ccccc2n1` (configuration not stated), the inhibition is 10.9% (inactive).

On to `C[C@H](CO)N1C[C@H](C)[C@H](CN(C)CC2CC2)Oc2ccc(NC(=O)CCN3CCOCC3)cc2C1=O`, for which the inhibition is -2.5% (inactive). The figure for `COc1cc(OC)c(S(=O)(=O)Nc2ccccc2C(=O)O)cc1S(=O)(=O)Nc1ccccc1C(=O)O` is 3.5% (inactive); for `Nc1[nH][nH]c(=O)c1N=Nc1ccc2c(c1)OCO2` it is 84.8% (active). The figure for `Cc1ccc2cc(CCNC(=O)c3c(-c4ccccc4Cl)noc3C)c(=O)[nH]c2c1` is 6.94% (inactive); for `COc1ccc(S(=O)(=O)Nc2cccc3c2O[C@H](CN(C)S(=O)(=O)c2ccc(OC)cc2)[C@@H](C)CN([C@H](C)CO)C3=O)cc1` it is -2.59% (inactive).
